# Data from PubChem BioAssay AID485276 (Southern Research Specialized Biocontainment Screening …, 2010).
# Measured potencies and affinities stand elsewhere. The source made the active and inactive calls. The rule behind the calls is not given here.
# Assay: antiviral efficacy against SV40, host toxicity – BSC cells, set 3, confirmation (AID 485276)
# Conditions: series mostly up to 200 µM; CPE inhibition: at the top concentration
row,SMILES,CPE inhibition
1,CC(C)(c1ccccc1)n1nnc(-c2ccccc2)n1,0% (inactive)
2,Oc1ccc(C2(c3ccc(O)cc3)CC2)cc1,37.4% (inactive)
3,CC(C)(c1ccc(O)cc1)c1ccc(Cl)cc1,0% (inactive)
4,Oc1ccc(Cl)cc1Cc1cc(Cl)ccc1O,0% (inactive)
5,Oc1c(Cl)cc(Cl)cc1Sc1cc(Cl)cc(Cl)c1O,0% (inactive)
6,Oc1ccc(Oc2ccc(O)cc2)cc1,0% (inactive)
